An excerpt weighted towards active compounds, which were near 2.4% of everything screened.
Cruzain inh noDet: qHTS Assay for Promiscuous and Specific Inhibitors of Cruzain (without detergent); purified cruzain, Z-FR-AMC fluorescence, no detergent; Potency, µM, for the others: max response, negative = inhibition, actives largely listed as inhibitors; 2.3% of 200,000 active; AID 1476, 2009;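 note: plate controls were enzyme without inhibitor for no effect and buffer without enzyme for full effect; nearly all actives have a fitted effect of over 40% in size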
Target sequence (P25779 123-467 limits assumed): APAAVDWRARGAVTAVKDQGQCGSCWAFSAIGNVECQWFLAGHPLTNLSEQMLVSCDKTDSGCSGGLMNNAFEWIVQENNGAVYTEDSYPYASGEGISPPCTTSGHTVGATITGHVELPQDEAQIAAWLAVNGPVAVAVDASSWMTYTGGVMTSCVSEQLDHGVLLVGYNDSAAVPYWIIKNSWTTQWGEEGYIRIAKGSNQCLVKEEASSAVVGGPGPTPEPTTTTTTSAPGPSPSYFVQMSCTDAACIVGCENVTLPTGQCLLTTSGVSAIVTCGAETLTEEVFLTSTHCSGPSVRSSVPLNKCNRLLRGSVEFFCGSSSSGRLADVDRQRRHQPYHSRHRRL
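Purified cruzain at 1.5 nM, pre-incubated 15 min with compound at room temperature in 100 mM sodium acetate pH 5.5, 5 mM DTT, 0.00005% Triton X-100. Reaction started with 2 uM Z-FR-AMC; AMC fluorescence increase over 60 s gives rate.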
Cruzain Triton: qHTS Assay for Promiscuous and Specific Inhibitors of Cruzain (with detergent). AID 1478, 2009. purified cruzain, Z-FR-AMC fluorescence, 0.01% Triton. Potency, µM, for inactives: max response, negative = inhibition, most hits filed as inhibitors. Cruzipain (Trypanosoma cruzi), P25779. 0.43% of 200,000 active;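 note: plate controls were neutral wells for no effect and buffer without enzyme for full effect; nearly all actives have a fitted effect of over 40% in size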
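Compounds were screened in titration against cruzain (1.5 nM) with 0.01% Triton X-100 to counter colloidal aggregation. Activity was the AMC fluorescence increase over 60 s after adding 2 uM Z-FR-AMC at pH 5.5.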
Active calls of the source: *; ? = inconclusive. Calls come from the whole dose curve; as a rule, active = well fitted curve in the direction sought with a large enough effect; inconclusive = small, poorly fitted or top-dose-only effect, or another doubt; inactive = no such curve, though single readings can be large; an effect the other way counts as inactive or inconclusive. Potency is the fitted concentration of half-maximal effect.

SMILES	Cruzain inh noDet	Cruzain Triton
O=C(NC1(C(F)(F)F)C(=O)Nc2c1c(=O)[nH]c(=O)n2-c1ccc(Cl)cc1)c1ccccc1F (stereo not given)	-14%	0%
Cc1ccc(-c2csc(N(Cc3ccccc3)C(=O)COc3ccccc3)n2)cc1	7.9µM*	6%
CCOc1ccc(-c2nc3c(C#N)c[nH]n3c2NC2CCCCC2)cc1	22%	-2%
O=C(COc1ccccc1-c1ccccc1)N/N=C/c1ccc2ccccc2c1	20µM*	-2%
COc1cc(/C=C/C(=O)OCC(=O)Nc2cc(C(F)(F)F)ccc2N2CCOCC2)ccc1O	-7%	-6%
CN(C)Cc1c(O)c(Cl)cc2c3c(c(=O)oc12)CCCC3	13µM*	?
CCc1ccc(NC(=O)CSC2=Nc3ccccc3C3=NC(CC(=O)NCc4cccs4)C(=O)N23)cc1 (stereo not given)	26%	-2%
CCOC(=O)C1=C(c2ccccc2)NC(=S)NC1c1cccc([N+](=O)[O-])c1 (stereo not given)	3%	-6%
Cc1cc2ccccc2n1CCNC(=O)c1cc(C(F)(F)F)cc(C(F)(F)F)c1	18%	-1%
c1ccc(Cc2nnc3sc(Nc4ccccc4)nn23)cc1	25µM*	1%
O=C1/C(=C/c2ccc(F)cc2)SC(=S)N1Nc1ncc(C(F)(F)F)cc1Cl	?	-8%
O=C(N/N=C/c1ccc(Br)o1)c1ccc2c(c1)OCCO2	-12%	-6%
COc1ccc(C2Nc3ccc4ccccc4c3-c3c2c(=O)oc2ccccc32)cc1 (stereo not given)	10µM*	6%
COc1ccc(-c2oc3ncn4nc(-c5cccc(C)c5)nc4c3c2-c2ccc(OC)cc2)cc1	-5%	-4%
COc1ccc(-n2c(SCC(=O)NCc3ccc(Cl)cc3)nc3ccsc3c2=O)cc1	7%	-4%
O=C(NCc1ccco1)c1ccc2c(c1)N(Cc1c(F)cccc1Cl)C(=O)c1ccccc1S2	?	-3%
Cc1ccc2[nH]c3c(NCc4ccco4)ncnc3c2c1	-23%	-27%
CC(=O)c1cccc(Nc2ccc3cc(S(=O)(=O)N4CCCC4)ccc3n2)c1	13µM*	-7%
Cc1cccn2c(=O)c(C(=O)NCCc3ccccc3)c(O)nc12	?	-8%
N#Cc1nc(-c2ccco2)oc1N1CCN(c2cccc(Cl)c2)CC1	?	-22%
COc1ccc(-c2noc(CNC(=O)c3ccc(OC)cc3OC)n2)cc1	5%	-10%
COc1cccc(/C=C2\N=C(c3c(-c4ccccc4)noc3C)OC2=O)c1OC	9%	-7%
CCOc1cc(/C=N/NC(N)=O)ccc1OC(=O)c1ccc(C)cc1	4%	-3%
O=C(CCCN1C(=O)/C(=C/c2ccccc2Cl)SC1=S)Nc1ccccn1	?	-7%
CCNC(=S)N/N=C1\C(=O)c2cccc3cccc1c23	?	2%
SMILES	Cruzain inh noDet	Cruzain Triton
O=C(COc1cccc(Cl)c1)N/N=C\c1cc2ccccc2nc1Cl	-18%	9%
CN(C)c1ccc(CNC(=O)c2ccc(Cn3c(SCc4ccccc4)nc4cccnc43)cc2)cc1	?	-8%
N#CCc1c(C#N)c(N)nc(N2CCN(c3ccc(F)cc3)CC2)c1C#N	16µM*	-6%
Cc1cccc(S(=O)(=O)c2c(N)n(/N=C/c3ccco3)c3nc4ccccc4nc23)c1	-22%	-5%
CN(C(=O)Cn1c(=O)n(Cc2ccc(C(=O)NCc3ccc4c(c3)OCO4)cc2)c(=O)c2ccccc21)c1ccccc1	-29%	-5%
COc1ccc2nc(/C(C#N)=C\c3ccc(Oc4ccc([N+](=O)[O-])cn4)cc3)[nH]c2c1	25µM*	-6%
COc1cc(/C=N/NC(=O)COc2c(C)cc([N+](=O)[O-])cc2C)ccc1OC(=O)c1ccccc1Br	10µM*	-5%
COc1ccc(C2CC(c3ccccc3)=NN2C(=O)COC(=O)c2cccc(S(=O)(=O)N(C)C)c2)cc1 (stereo not given)	?	4%
O=C(CSc1nc2ccccc2s1)c1sc2sc3ccccc3[n+]2c1O	2%	-20%
Cc1c(CNC(C)CCc2ccccc2)c(C(=O)O)c(C)n1Cc1ccc(F)cc1Cl (stereo not given)	15%	-2%
COc1cccc(/C=N/NC(N)=S)c1OCc1ccccc1Cl	?	-19%
CC(=O)c1ccc(NC(=O)Nc2nnc(N3CCCC(C)C3)s2)cc1 (stereo not given)	-9%	-2%
CCOC(=O)c1c(C)oc2nc(C)nc(NCc3ccccc3OC)c12	?	-4%
C=CCSc1n[nH]c2nc3c(c(=O)n12)C1(CCCC1)Cc1ccccc1-3	10µM*	2%
COc1cc(/C=N/NC(N)=O)cc(Br)c1OCc1ccccc1C	20µM*	3%
CCn1c2ccccc2c2cc(NC(=O)C(C)Oc3ccc(OC)cc3)ccc21 (stereo not given)	25µM*	0%
CCS(=O)(=O)Nc1ccc(-c2cn3c(C)csc3n2)cc1	-19%	-2%
O=S(=O)(Nc1ccc(-c2nc3cccnc3s2)cc1)c1ccc(Cl)s1	?	-12%
CN(C)S(=O)(=O)c1cccc(NC(=S)NN=C(Cc2ccccc2)Cc2ccccc2)c1	32µM*	-3%
CCOC(=O)c1sc2ccccc2c1S(=O)(=O)Nc1cccc(C(F)(F)F)c1	6%	-10%
CSc1nc(N)nc(SCC(=O)C23CC4CC(CC(C4)C2)C3)c1C#N	-16%	-4%
COc1ccc(-n2ccn(Cc3ccc(C)cc3)c(=O)c2=O)cc1OC	-2%	-2%
CCOc1ccc(CNC(=O)c2cnc3sc(N4CCCCCC4)nn3c2=O)cc1OC	7%	0%
CCOC(=O)c1cnn(-c2nc(SC)nc3sc4c(c23)CCC4)c1N	7.9µM*	1%
COc1cccc(CNC(=O)N2CCC(CN3CCC(C)CC3)CC2)c1	10%	2%
SMILES	Cruzain inh noDet	Cruzain Triton
CCCCOc1ccc(-c2nc(/C=N/c3nccs3)c(O)o2)cc1	?	1%
C=CCc1ccccc1OCCSc1nc(-c2cccs2)nc2cc(=O)[nH]n12	7.9µM*	0%
CCCCCC(=O)Nc1nc(C)c(-c2csc(Nc3ccccc3OCC)n2)s1	7.9µM*	1%
COc1ccc(C(=O)NCc2nnc(SCC(=O)Nc3ccccc3)n2-c2ccc(F)cc2)cc1	10%	2%
COC(=O)c1ccc(-c2csc(NC(=O)c3ccc(S(=O)(=O)N4CCc5ccccc5C4)cc3)n2)cc1	6.3µM*	1%
O=C(N/N=C/C=C/c1ccco1)c1cccnc1	-3%	-10%
CCc1cc2ccccc2nc1SCC(=O)Nc1cc(C)on1	-8%	1%
O=C1c2cccc3c(N4CCOCC4)c([N+](=O)[O-])cc(c23)C(=O)N1c1cccc2ccccc12	13µM*	-9%
COC(=O)c1c(-c2ccc(C)cc2)csc1NC(=S)NC(=O)c1ccc(F)cc1	13µM*	-2%
CCCCOc1ccc(CNC(=O)NS(=O)(=O)c2ccc(OCC(C)C)cc2)cc1	7.9µM*	7%
CN(C)NC(=S)Nc1ccc(Cl)cc1	17%	6%
CCc1ccc(NC(=O)C(C)Oc2nnc(-c3cccs3)c(-c3cccs3)n2)cc1 (stereo not given)	20µM*	3%
Cc1ccccc1OCCn1c(CCNC(=O)C(C)C)nc2ccccc21	1%	-4%
O=C(Cc1ccc(Cl)cc1)Nc1ccc2oc(-c3ccncc3)nc2c1	6%	-1%
O=C(CC1C(=O)N(c2ccc(F)cc2)C(=O)N1Cc1ccc2c(c1)OCO2)Nc1ccc(F)cc1 (stereo not given)	-1%	-4%

Assay outcomes (PubChem)
